The entries come from a sample that favours hits as a whole.
Cycloheximide cs – counter-screen for Shiga toxin inhibitors: cycloheximide protein synthesis inhibition; cell reporter, cycloheximide protein synthesis inhibition counterscreen; max response, %; actives 12% (n = 300,000); in the data active = max response mostly above about 13%, no sharp cut-off; inactive = mostly below about 14%; also: read at 38.3 µM for the half of the compounds with a filed dose; 0% is about no effect
AmpC inh no detg – blocks E. coli AmpC beta-lactamase in detergent-free assay. P00811. AmpC nitrocefin hydrolysis, absorbance 480 nm, 0.0001% Triton. Potency, µM (series often up to 57.1 µM), for the others: at the highest dose activity change, negative = inhibition, most hits filed as inhibitors. actives 0.52% (n = 330,000);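 also: potency is read from the fitted curve at half-maximal effect; plate controls were no compound for no effect and no enzyme for full effect; nearly all actives have a fitted effect of over 20% in size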
Target sequence (P00811 whole entry, looked up): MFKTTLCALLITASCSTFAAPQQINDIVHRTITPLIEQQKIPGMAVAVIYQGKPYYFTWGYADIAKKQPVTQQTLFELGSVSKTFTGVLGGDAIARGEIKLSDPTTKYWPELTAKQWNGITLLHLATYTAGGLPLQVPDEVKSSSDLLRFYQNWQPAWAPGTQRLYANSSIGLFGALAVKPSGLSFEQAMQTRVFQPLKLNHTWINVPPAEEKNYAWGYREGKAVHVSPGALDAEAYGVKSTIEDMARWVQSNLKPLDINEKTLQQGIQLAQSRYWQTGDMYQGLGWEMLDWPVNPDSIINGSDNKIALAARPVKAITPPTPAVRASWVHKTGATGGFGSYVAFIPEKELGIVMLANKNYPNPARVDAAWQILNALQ
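AmpC (5.3 nM in the dispensed reagent) in 20 mM phosphate pH 7.0 with 0.01% (detergent screen) or 0.0001% Triton X-100 was preincubated with compounds for 15 min at room temperature. Nitrocefin was then added from an 800 uM solution, and hydrolysis was followed at 480 nm.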
AmpC detergent – AmpC beta-lactamase inhibition with detergent present | P00811 | AmpC hydrolysis of nitrocefin, absorbance 480 nm, 0.01% Triton | Potency, µM (doses to about 114 µM), inactives show top-dose activity change, negative = inhibition, hits mostly inhibitors | actives 0.041% (n = 370,000) | AID 485294;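 also: potency is read from the fitted curve at half-maximal effect; 0% = no-compound wells and -100% = no-enzyme wells; nearly all actives have a fitted effect of over 25% in size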
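AmpC (5.3 nM in the dispensed reagent) in 20 mM phosphate pH 7.0 with 0.01% (detergent screen) or 0.0001% Triton X-100 was preincubated with compounds for 15 min at room temperature. Nitrocefin was then added from an 800 uM solution, and hydrolysis was followed at 480 nm.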
Shiga inhibitor – inhibitors of Shiga toxin in Vero cells; actives 9.2% (n = 290,000); Vero cells, Shiga toxin protein synthesis inhibition reporter; inhibition, % at 38.7 µM; in the data active = inhibition mostly above about 28%, no sharp cut-off; inactive = mostly below about 43%; also: 0% is about no effect
NS1 inh – influenza NS1 inhibition; Potency, µM (highest dose often 46.1 µM), for inactives: at the top dose activity, positive = more growth; actives 0.4% (n = 270,000); AID 2326; calls by dose curve; also: potency is read from the fitted curve at half-maximal effect; actives are rising curves; nearly all actives have a fitted effect of over 50% in size
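A cell-based growth assay was used: compounds that relieve NS1-induced slow growth of budding yeast raise OD600. Assay medium was yeast nitrogen base with ammonium sulphate and -URA supplement, pH 6.0, with 2% galactose.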
Starred values were filed as active, the others as inactive; u = inconclusive; x = not tested or not shown. Unless noted, calls follow the shape of the dose curve; as a rule, active = well fitted curve in the direction sought with a large enough effect; inconclusive = small, poorly fitted or top-dose-only effect, or another doubt; inactive = no such curve, though single readings can be large; an effect the other way counts as inactive or inconclusive.

SMILES	Cycloheximide cs	AmpC inh no detg	AmpC detergent	Shiga inhibitor	NS1 inh
COC(=O)c1ccc2c(=O)n(C3CCCCC3)c(SCC#N)nc2c1	13.5	-0.8%	-20.8%	70.9*	-37.1%
C/C(=N\NC(=O)c1ccccc1F)c1ccc2c(c1)Nc1ccccc1S2	33.5*	-30.7%	-2.3%	64.8*	9.9%
COc1ccc(S(=O)(=O)N2Cc3ccccc3CC2C(=O)Nc2ccc(C)cc2)cc1OC (stereo not drawn)	x	x	8.8%	x	x
CSc1nc(N)c2c3c(sc2n1)CN(C)CC3	0.8	-10.5%	-6.0%	12.6	3.1%
CC(=NNC(=O)c1cccc(S(=O)(=O)N2CCCC2)c1)c1ccccc1	x	-16.3%	x	x	x
CCCCSCCCNC(=O)Nc1ccc(CC)cc1	11.3*	-15.5%	6.6%	6.1	x
CN(C)c1ccc(NC(=O)CSc2nc(N)c(C(=O)Nc3ccc(N(C)C)cc3)s2)cc1	30.7*	-34.6%	4.4%	65.2	-28.1%
COCCNC(=O)C(C)OC(=O)C1=Cc2ccccc2OC1 (stereo not drawn)	15.3*	-7.7%	2.7%	18.2	0.7%
Cn1ncc2c(NNC(=O)c3ccc(Cl)cc3Cl)ncnc21	0.9	-13.0%	u	-14.1	-6.3%
COc1ccccc1CNC(=O)c1ccc(OC(C)C)cc1	14.6*	-18.8%	-9.1%	56.1*	x
Cc1cccc(Nc2nn3c(=O)c4ccccc4nc3s2)c1	14.0	-15.5%	-15.0%	55.4*	7.3%
Cc1cccc(/C=N/n2c(C)cc(C)c(C#N)c2=O)c1	-2.5	-15.2%	-4.7%	3.5	1.3%
CC(C)C(NC(=O)OCc1ccccc1)C(=O)OCC(=O)N1CCCCC1 (stereo not drawn)	44.2*	-10.6%	u	69.3*	-6.5%
COc1ccc(CNc2ncccc2[N+](=O)[O-])cc1	25.6*	-20.5%	4.5%	52.0*	-4.2%
C/C(=N\NC(=O)c1cc(-c2ccc(C)s2)[nH]n1)c1ccco1	39.2*	-25.6%	-13.6%	66.1*	10.0%
CCOC(=O)c1[nH]c(C)c(C(=O)Nc2ccccc2C)c1C	8.4	-11.3%	u	8.3	-6.1%
N/C(=N\OC(=O)c1ccc(F)cc1)c1ccc(Br)cc1	33.0*	-32.1%	1.8%	70.1*	-50.6%
O=C(CCN1C(=O)c2ccccc2C1=O)NCc1ccc(Cl)cc1	-0.7	-7.1%	-12.0%	-9.9	0.3%
Cc1ccc(NC(=O)/C=C/c2ccc3c(c2)OCO3)nc1	56.5*	-15.7%	-3.0%	147.1*	7.7%
CCCCOC(=O)Nc1ccc(S(=O)(=O)Nc2ccc([N+](=O)[O-])cc2)cc1	5.1	-25.6%	2.4%	20.5	-5.0%
COc1cccc(CNC(=O)c2cc(COc3c(F)cccc3F)on2)c1	28.5*	-0.4%	0.2%	32.8*	-8.3%
Cn1c(-c2nonc2N)nc2ccccc21	0.3	-5.8%	0.6%	-4.2	19.5%
Cc1cc(NC(=O)CSCC(=O)OCC(=O)c2cccc(Br)c2)no1	x	31.6µM*	0.7%	x	x
COc1ccc(/C=N/NC(=S)Nc2ccccc2)cc1COc1ccc(F)cc1F	1.7	17.8µM*	-3.4%	16.6	23.0%
COc1ccc(C(=O)c2sc3nc(-c4ccc(F)cc4)ccc3c2N)cc1	x	x	16.4%	x	x
SMILES	Cycloheximide cs	AmpC inh no detg	AmpC detergent	Shiga inhibitor	NS1 inh
Cc1ccccc1CSc1ccc(-c2cccs2)nn1	x	x	-13.3%	x	x
CC(=O)c1c(C)nc(-c2ccccc2)nc1N	29.3*	-19.9%	5.1%	58.5*	-2.1%
O=C(/C=C/c1cccs1)NC(=S)NNC(=O)c1ccccc1O	9.4	-24.2%	-6.0%	-9.1	x
c1ccc(COc2ccc(OCCCNC3CCCC3)cc2)cc1	24.9*	29.7%	-9.1%	53.2	-0.7%
CCN(CC(=O)Nc1ccccc1C(F)(F)F)C(=O)CCS(=O)(=O)c1ccc(C)cc1	x	3.3%	u	x	x
COc1ccc(-c2sc3ccccc3c2-c2ccc(O)cc2)cc1	x	-15.1%	x	x	x
C[C@H]1OC(OC2C(O)[C@@H](O)C(OC3C(O)[C@@H](O)C(O)O[C@@H]3CO)O[C@@H]2CO)[C@H](O)C(O)C1N[C@H]1C=C(CO)[C@@H](O)[C@H](O)C1O (stereo partly drawn)	10.0	x	x	-7.0	x
CCCn1c(=O)c(C(=O)Nc2cccc(C)c2)c(O)c2ccccc21	14.0	-17.2%	0.3%	23.3	-6.3%
NC(=O)c1ccc(-c2nc(-c3ccc4c(c3)OCO4)c(-c3ccccn3)[nH]2)cc1	-6.0	x	x	-6.4	x
Cc1ccc(N=C2NC(=O)S/C2=C\c2ccco2)cc1	18.3*	-26.2%	-5.3%	49.2*	17.7%
COc1cc2c(cc1NC(=O)c1cccc(S(=O)(=O)N(C)C)c1)oc1ccccc12	24.9*	10.1%	-4.0%	66.7*	-6.9%

High-throughput results from PubChem BioAssay.
